# Test results published in PubChem BioAssay (NCATS).
# A number with no mark means an inactive call. Records with an inconclusive call do not appear. The source made the active and inactive calls. Unless noted, calls follow the shape of the dose curve; as a rule, active = well fitted curve in the direction sought with a large enough effect; inconclusive = small, poorly fitted or top-dose-only effect, or another doubt; inactive = no such curve, though single readings can be large; an effect the other way counts as inactive or inconclusive.
# What was measured:
# [1] = qHTS assay for small molecule agonists of the antioxidant response element (ARE) signaling pathway measured by Nrf2-dependant transcriptional activity - cell viability counter screen (AID 720653; active = well fitted curve in the direction sought with a large enough effect in the repeat runs; an effect the other way counts as inactive or inconclusive; also: % is scaled to controls: 0 for no effect and ±100 for the full control effect); settings: ARE-bla HepG2 viability, CellTiter-Glo ATP luminescence, 16 h; max response: active compounds read low
# In short: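 ARE-bla HepG2 cells (2,000/well) rested 5 hrs at 37C/5% CO2, then exposed to compounds in DMSO for 16 hrs. Viability was read in the same wells as intracellular ATP by luminescence, 30 min at room temperature after reagent addition.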
# [2] = qHTS assay for cell viability of HEK293 cells (AID 743288); settings: ATP luminescence (CellTiter-Glo), 18 h; max response: active compounds read low; also: % is scaled to controls: 0 for no effect and ±100 for the full control effect; nearly all actives have a fitted effect of over 50% in size
# In short: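 Parental HEK293 cells were seeded at 2,000 cells/well, rested at least 5 h at 37 C, then exposed to compounds in DMSO for 18 h at 37 C. Viability was read as ATP-dependent luciferase luminescence after 30 min at room temperature.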
# [3] = qHTS assay for cell viability of the p53RE-bla HCT-116 cell line (AID 743292); settings: p53RE-bla HCT-116 viability, ATP luminescence, 16 h; series mostly up to 95 µM; also: % is scaled to controls: 0 for no effect and ±100 for the full control effect; nearly all actives have a fitted effect of over 55% in size
# In short: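 In this qHTS counter-screen, metabolically competent p53RE-bla HCT-116 cells were counted via their ATP content. Compounds were applied for 16 h at 37 C and luciferase-coupled luminescence was measured.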
# [4] = qHTS assay for small molecule activators of the human pregnane X receptor (PXR) signaling pathway (AID 720659; call rule not given here; also: 0% is about no effect); settings: DPX-2 HepG2 CYP3A4-luciferase, 24 h; series mostly up to 92.3 µM
# [5] = target: Pyruvate kinase PKM (Homo sapiens) (UniProt P14618); assay: qHTS Assay for Inhibitors of Human Muscle Pyruvate Kinase (AID 958); settings: purified human PKM enzyme activity
# Pyruvate kinase PKM (Homo sapiens), sequence (P14618 whole entry, looked up): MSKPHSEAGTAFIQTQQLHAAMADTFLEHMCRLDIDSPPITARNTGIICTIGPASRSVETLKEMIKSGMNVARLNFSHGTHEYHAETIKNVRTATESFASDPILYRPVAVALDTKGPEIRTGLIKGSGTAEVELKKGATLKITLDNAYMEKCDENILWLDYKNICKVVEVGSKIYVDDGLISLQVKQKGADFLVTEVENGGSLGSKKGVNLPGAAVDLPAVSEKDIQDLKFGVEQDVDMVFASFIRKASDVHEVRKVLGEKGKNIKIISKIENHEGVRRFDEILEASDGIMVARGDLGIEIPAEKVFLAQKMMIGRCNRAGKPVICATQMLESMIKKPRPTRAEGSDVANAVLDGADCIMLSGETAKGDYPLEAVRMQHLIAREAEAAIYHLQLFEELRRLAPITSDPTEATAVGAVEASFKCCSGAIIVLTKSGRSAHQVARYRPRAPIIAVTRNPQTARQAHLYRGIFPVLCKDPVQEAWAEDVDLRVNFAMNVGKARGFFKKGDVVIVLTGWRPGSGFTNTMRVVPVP
# In short: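 Compound pinned into substrate mix (0.5 mM PEP, 0.1 mM ADP), then 0.1 nM PKM2 added; 1 h, RT. Stop/detection luciferase reagent added, luminescence read. Normalized to no-inhibition and no-enzyme or reference-inhibitor controls.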
Compound,max response [1],max response [2],Potency [3],outcome [4],Potency [5]
CC(C)=CCC/C(C)=C/CC/C(C)=C/CO,-6.95%,-6.29%,inactive,inactive,
Cc1cccc(/C=C\c2ccccc2)n1,,,,,15.8 µM (active)
